Assay results published in PubChem BioAssay AID504652 (National Center for Advancing Translational Sciences (NCATS), 2011).
Out of some 360,000 compounds screened, about 11,000 (3.1%) were called active. Rule as the data show it: active = activity change below about -30%; inactive = the rest. What follows is part of a selection rich in actives, with near analogues and random picks from the rest.

These compounds were tested against D(1A) dopamine receptor (Homo sapiens) (UniProt P21728) (assay: Antagonist of Human D 1 Dopamine Receptor: qHTS). Details: HEK293 TREx D1 cells, calcium flux, dopamine EC80; at 10 µM; hits give low values.
Sequence of D(1A) dopamine receptor (Homo sapiens) (P21728 whole entry, looked up): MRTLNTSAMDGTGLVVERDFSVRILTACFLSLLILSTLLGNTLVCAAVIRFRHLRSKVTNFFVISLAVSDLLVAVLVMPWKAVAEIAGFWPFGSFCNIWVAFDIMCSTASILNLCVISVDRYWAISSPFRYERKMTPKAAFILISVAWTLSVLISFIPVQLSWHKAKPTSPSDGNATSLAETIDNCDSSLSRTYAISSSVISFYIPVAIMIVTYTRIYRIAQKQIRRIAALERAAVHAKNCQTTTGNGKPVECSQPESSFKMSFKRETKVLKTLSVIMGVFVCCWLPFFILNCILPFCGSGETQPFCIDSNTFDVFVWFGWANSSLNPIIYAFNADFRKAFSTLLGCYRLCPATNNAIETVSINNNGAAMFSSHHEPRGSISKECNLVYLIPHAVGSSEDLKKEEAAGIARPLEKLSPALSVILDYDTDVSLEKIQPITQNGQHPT
In short: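 Allosteric or orthosteric antagonism assessed as attenuation of the calcium response to EC80 dopamine, added 180 s after compound, in induced HEK293 Trex D1 cells loaded with no-wash calcium dye.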
% is scaled to controls: 0 for no effect and ±100 for the full control effect.

SMILES | activity change, negative = inhibition
CC(Sc1nnc(-c2cccs2)n1C1CC1)C(=O)NCC1CCCO1 (configuration not stated) | -30.6% (active)
Cc1ccc2ncc(C(=O)Nc3ccc(OC(F)(F)F)cc3)c(=O)n2c1 | 0.312% (inactive)
COc1ccc(NC(=O)CSc2nnc(C3CC3)n2C)cc1S(=O)(=O)N1CCCCC1 | 5.62% (inactive)
N#C/C(=C\c1cccnc1)C(=O)Nc1ccc(SC(F)F)cc1 | -35.7% (active)
CCOC(=O)c1ccc(NC(=O)CSc2nc3c([nH]c4ccccc43)c(=O)n2C)cc1 | -5.11% (inactive)
CCN1CCN(c2ncnc3c2cnn3-c2ccc(C)c(C)c2)CC1 | 0.119% (inactive)
CCOC(=O)C1=C(CSc2nccn2C)NC(=O)NC1c1ccc(OC)cc1 (configuration not stated) | -35% (active)
O=C(Nc1ccccc1Br)c1cc(CN2CCCC2)on1 | -3.7% (inactive)
Cc1ccc(-c2nnc(Nc3cccc(Br)c3)c3ccccc23)cc1S(=O)(=O)NCC1CCCO1 (configuration not stated) | -11.8% (inactive)
N#CCC(=O)N/N=C/c1cn(Cc2ccc3ccccc3c2)c2ccccc12 | 16.1% (inactive)
CCCCn1c(=N)c(S(=O)(=O)c2ccccc2)cc2c(=O)n3cccc(C)c3nc21 | 1.3% (inactive)
Cc1cccc(-c2noc(CCC(=O)NC3CCCC3)n2)c1 | -18.1% (inactive)
COC(=O)C1=CN(c2ccc(F)c(F)c2)C=C(C(=O)OC)C1c1ccc([N+](=O)[O-])cc1 | 13.5% (inactive)
CCN(c1ccccc1)S(=O)(=O)c1cccc(C(=O)NCc2ccccc2CN2CCOCC2)c1 | -31.4% (active)
O=C(NC1CCCCC1)c1ccc(CNc2c(N3CCOCC3)c(=O)c2=O)cc1 | 11.4% (inactive)
CCOC(=O)c1cccc(NC(=O)C(Cc2ccccc2)NS(=O)(=O)c2cccc3nsnc23)c1 (configuration not stated) | -3.2% (inactive)
COc1cccc(NC(=O)CN(C)C(=O)c2ccccc2CCc2ccccc2)c1 | 3.89% (inactive)
Cc1ccc(-c2cc(C(F)(F)F)c(C#N)c(SCC(=O)Nc3ccccc3)n2)cc1 | -36.2% (active)
CCOc1ccc(CCNC(=O)Nc2ccccc2)cc1OCC | 14.7% (inactive)
CCN(c1cccc(C)c1)S(=O)(=O)c1ccc(-c2coc(C)n2)cc1 | -16.9% (inactive)
COc1ccc(NC(=O)CSc2nc3ccccc3[nH]2)cc1 | 7.52% (inactive)
Cc1ccc(NC(=O)CCNC(=O)c2ccc([N+](=O)[O-])cc2)cc1S(=O)(=O)N1CCOCC1 | 4.33% (inactive)
CCOC(=O)[C@@H]1[C@H]2COc3cc(OC)ccc3[C@@H]2N2C(=O)N(c3cccc(C)c3)C(=O)[C@@]12C | -0.419% (inactive)

SMILES | activity change, negative = inhibition
COc1ccccc1C(=O)Nc1c(C(=O)Nc2ccc(C)cc2)oc2ccccc12 | 2.57% (inactive)
CCCOC(=O)c1c(NC(=O)c2cc3nc(-c4ccc(OC)cc4)cc(C(F)(F)F)n3n2)sc2c1CCCC2 | 1.36% (inactive)
COC(=O)c1ccccc1NC(=O)Cn1c(=O)cc(C)c2c(C)nn(-c3cccc(Cl)c3C)c21 | 11.3% (inactive)
CCOC(=O)N1CCN(c2c(NCCN3CCN(c4ccccc4F)CC3)c(=O)c2=O)CC1 | -21.9% (inactive)
O=C(CN1C(=O)CCn2nc(-c3ccccc3)cc21)NCc1ccccc1 | -7.67% (inactive)
COc1cccc(NC(=O)Cn2c(=O)cc(C)c3c(C)nn(-c4cccc(F)c4)c32)c1 | 11.7% (inactive)
COc1ccccc1CNC(=O)COC(=O)c1sc(C)nc1C | -37.9% (active)
CCOc1ccccc1N(CC)C(=O)Nc1cn(C)c(=O)c2ccccc12 | -33.9% (active)
CCOC(=O)c1cc(-c2ccccc2)n(-c2cccc(C(=O)Nc3cc(OC)cc(OC)c3)c2)c1C | -24.9% (inactive)
CCC(NC(=O)c1cc(COc2ccc(F)c(F)c2)on1)c1ccncc1 (configuration not stated) | -27.1% (inactive)
Cn1cc(S(=O)(=O)N2CCCCCC2)cc1C(=O)N1CCN(c2ccc(F)cc2)CC1 | 5.3% (inactive)
COc1ccc(C(=O)C2CCCN(C(=O)c3cnsn3)C2)c(C)c1 (configuration not stated) | 22.1% (inactive)
O=C(C1CCCN(S(=O)(=O)c2cccc3nonc23)C1)N1CCN(c2ccccc2F)CC1 (configuration not stated) | 10.7% (inactive)
CCCCNC(=O)CSc1nc2cc3c(cc2c(=O)n1CCCCCC(=O)NCc1ccc2c(c1)OCO2)OCO3 | -9.04% (inactive)
CCCOc1ccc(/C(O)=C2/C(=O)C(=O)N(CCN(C)C)C2c2ccc(OC)c(OC)c2)cc1 (configuration not stated) | -33.3% (active)
COc1cc(OC)c(NC(=O)c2cc(S(=O)(=O)N3CCCC3)cn2C)cc1Cl | -11% (inactive)
Cc1ccc2c(=O)cc(C(=O)Nc3sc4c(c3C(=O)NCc3cccnc3)CCCC4)oc2c1 | -10.7% (inactive)
Cn1nc(C(F)(F)F)c(-c2ccc(F)cc2)c1NC(=O)CSCC(=O)O | 8.45% (inactive)
Cc1ccc2nc(C)c3c(c2c1)N(c1ccccc1)CC3 | -47.3% (active)
CC(=O)N1CCN(c2ccc(NCc3ccc(C(C)C)cc3)cc2)CC1 | -50.6% (active)
Cc1ccc(S(=O)(=O)n2nc(-c3ccc(Cl)cc3)nc2NCc2ccccc2)cc1 | -3.44% (inactive)
COc1cn(CC(=O)Nc2cccc(C)c2C)c(CN2CCCCC2)cc1=O | -18.9% (inactive)
CN(CC(=O)NCC(c1ccccc1)N1CCCC1)S(=O)(=O)c1ccc(Cl)cc1 (configuration not stated) | 12.1% (inactive)

SMILES | activity change, negative = inhibition
O=C(CCc1nc(CN2CCN(S(=O)(=O)c3ccc(F)cc3)CC2)no1)N1CCCCC1 | 11.3% (inactive)
Cc1ccc(S(=O)(=O)c2c(Nc3cccc(Cl)c3)sc(C(=O)c3ccc4c(c3)OCO4)c2N)cc1 | -41.6% (active)
CCN(CC)S(=O)(=O)c1ccc2c(c1)nc(CN(C)C(=O)Nc1ccc(Cl)cc1)n2C | -30.4% (active)
CN(C)c1ccc(-n2cccc2/C=C2/SC(=Nc3ccc(F)cc3)NC2=O)cc1 | -42.9% (active)
O=C(Cc1ccc(Cl)cc1)Nc1ccc2nn(-c3ccc(Cl)cc3)nc2c1 | -2.04% (inactive)
Cc1cc(OC(C)C(=O)Nc2sc3c(c2C(N)=O)CCCC3)ccc1Cl (configuration not stated) | 3.29% (inactive)
COC(=O)c1ccc2c(c1)N(CC(=O)Nc1ccc(C)c(C)c1)C(=O)c1ccccc1S2 | 10.3% (inactive)
O=C(O)[C@@H]1CCCN1c1ncnc2sc3c(c12)CCC3 | -59.2% (active)
COc1ccc(S(=O)(=O)N2CCN(c3ccc(F)cc3)CC2)cc1-c1noc(C)n1 | -9.63% (inactive)
NS(=O)(=O)c1ccc(Nc2nc(-c3ccccc3)cs2)cc1 | -31.8% (active)
CC(=O)c1ccc(NC(c2ccc(F)cc2)c2nnc(-c3ccccc3)o2)cc1 (configuration not stated) | -24.1% (inactive)
COc1ccc(Cl)cc1NC(=O)NC(C)C(C)(C)C (configuration not stated) | -26.1% (inactive)
CCC(=O)N1CCN=C1SCc1ccc(F)cc1 | -8.09% (inactive)
CCOC(=O)c1c(C)[nH]c(C)c1S(=O)(=O)N1CCCC(C(=O)NCc2ccccc2Cl)C1 (configuration not stated) | -3.63% (inactive)
CC1CCCN(c2nc3c(S(=O)(=O)c4ccc(C(C)C)cc4)nnn3c3ccsc23)C1 (configuration not stated) | -10.6% (inactive)
COc1ccc(CCNC(=O)c2ccccc2-c2ccccc2C(=O)O)cc1OC | 0.57% (inactive)
CCCCN1CC(c2nc3ccccc3n2CCCCOc2ccc(C)cc2C)CC1=O (configuration not stated) | -5.31% (inactive)
CCN(CC)S(=O)(=O)c1ccc(C(=O)N=c2sc3cccc(OC)c3n2C)cc1 | -7.05% (inactive)
N#Cc1c(C(F)(F)F)cc(-c2ccccc2)nc1SCC(=O)N1CCOCC1 | 7.61% (inactive)
CCOCCCNC(=O)c1ccc2nc(CCc3ccccc3)oc2c1 | -1.1% (inactive)
O=C(CSc1ncn[nH]1)Nc1ccnc2ccccc12 | -18.5% (inactive)
CC(=O)N1CCCc2cc(S(=O)(=O)Nc3ccc(Cl)cc3F)ccc21 | -13.2% (inactive)
CC1Cc2cc(S(=O)(=O)CCC(=O)NCc3ccc(Cl)cc3)ccc2N1C(=O)C1CC1 (configuration not stated) | -19.3% (inactive)

SMILES | activity change, negative = inhibition
COc1ccccc1NC(=O)CCN1CCN(c2ccc(Cl)cc2)CC1 | -41% (active)
Cc1ccc(N(C)C(=O)C2CCN(S(=O)(=O)c3ccc4c(c3)CCCN4C(=O)C3CCC3)CC2)cc1 | 10.1% (inactive)
Cc1ccc(NC(=O)CN2c3ccccc3S(=O)(=O)c3ccccc32)cc1F | -3% (inactive)
Cc1ccccc1OCc1ccc(-c2nc(C#N)c(N3CCCCC3)o2)o1 | 2.09% (inactive)
CCOC(=O)c1c(C)[nH]c(C2=NNC(=NC(C)COC)SC2)c1C (configuration not stated) | -30% (active)
Cc1ccc(-c2ccc(CCC(=O)O)n2-c2ccc(C(N)=O)cc2)cc1 | -5.89% (inactive)
COc1ccccc1NC(=O)/C=C/C(N)=O | 19.1% (inactive)
CCOc1ccc(N(CC(=O)NCCc2ccc(F)cc2)S(=O)(=O)c2ccccc2)cc1 | -32.1% (active)
CN(C)CCCN(C(=O)c1ccc(S(=O)(=O)N2CCCc3ccccc32)cc1)c1nc2ccc(F)cc2s1 | -31.4% (active)
Cc1ccc(C(=O)N/C(=C/c2cccs2)C(=O)NCC2CCCO2)cc1 (configuration not stated) | -5.41% (inactive)
Cc1nn(Cc2ccccc2)c(C)c1CNC(=O)c1ccc(F)c(S(=O)(=O)N2CCOCC2)c1 | -20.4% (inactive)
COc1cc(Cl)c(C)cc1Nc1nnc(-n2nc(C)cc2C)c2ccccc12 | -5.89% (inactive)
COc1ccc(CCNC(=O)Cn2c(=O)n(-c3ccccc3)c(=O)c3c(C)c(C)sc32)cc1OC | 2.12% (inactive)
CCOc1ccc(S(=O)(=O)N(CC(=O)NCCSCc2ccc(C)cc2)c2ccccc2)cc1 | -1.46% (inactive)
Cc1ccc(C)c(N2CCN(C(=O)CN3C(=O)COc4ccc(S(=O)(=O)N5CCCCCC5)cc43)CC2)c1 | -0.74% (inactive)
Nc1nc(CC(=O)CSc2ccc(Cl)cc2)nc(Nc2ccc(F)cc2)n1 | -8.8% (inactive)
CCc1ccc(CNC(=O)c2cc3c(=O)n(CC)c4ccccc4c3s2)cc1 | 11% (inactive)
CCOC(=O)[C@H]1[C@H]2COc3cc(OC)ccc3[C@@H]2N2C(=O)N(c3ccc(Br)cc3)C(=O)[C@@]12C | -55.7% (active)
CCc1ccc(S(=O)(=O)Nc2cc3c(C(=O)OCc4ccccc4)c(C)oc3c3ccccc23)cc1 | 7.58% (inactive)
NS(=O)(=O)c1ccc(NS(=O)(=O)/C=C/c2ccccc2)cc1 | 4.29% (inactive)
CCCn1c2ccccc2c2cnn(CC(=O)N(C)c3ccccc3CC)c(=O)c21 | -1.54% (inactive)
CCOc1ccc(NC(=O)N(CC(C)C)CC(C)C)cc1 | -10.6% (inactive)
CCOC(=O)c1scc(-c2ccc(C)cc2)c1S(=O)(=O)Nc1cc(C)ccc1C | -6.21% (inactive)
